Laboratory results published in PubChem BioAssay (NCI).
Several values for one entry are separate records, joined by “and”; a condition that tells them apart may be missing. Equal values may be shown once. This is part of a sample that, as a whole, favours compounds with a hit. Of some 79,000 tested, about 15% had one in any assay. The source holds several records for some structures; these can differ, active in one and inactive in another. Activity calls are given as the source filed them. Rule as the data show it: active = growth inhibition above about 70%; inactive = the rest.

Assays:
[1] = NCI Yeast Anticancer Drug Screen. Data for the rad52 strain (AID 147);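 also: 0% = growth of vehicle-treated control cultures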; settings: S. cerevisiae rad52 mutant growth inhibition, stronger effect = higher value
Summary of the method: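 DNA repair-defective yeast; compound exposure; growth scored against vehicle controls.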

[2] = NCI Yeast Anticancer Drug Screen. Data for the wt1 strain (AID 149);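 also: 0% = growth of vehicle-treated wt1 cultures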; settings: S. cerevisiae wt1 strain (SPY 50644) growth inhibition, stronger effect = higher value
Summary of the method: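 Measured: growth of wt1 yeast under compound versus vehicle treatment, reported as inhibition.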

[3] = NCI Yeast Anticancer Drug Screen. Data for the rad50EPP+ strain (AID 151);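 also: 0% = growth of vehicle-treated control cultures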; settings: S. cerevisiae rad50 mutant strain, stronger effect = higher value
Summary of the method: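 rad50EPP+ yeast treated with test compounds. Readout: growth vs vehicle control.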

[4] = NCI Yeast Anticancer Drug Screen. Data for the mgt1 strain (AID 153); settings: S. cerevisiae mgt1 mutant growth inhibition, stronger effect = higher value
Summary of the method: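 Growth inhibition relative to vehicle controls was scored for the mgt1 yeast strain after compound exposure.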

[5] = NCI Yeast Anticancer Drug Screen. Data for the rad50 strain (AID 155);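 also: 0% = growth of vehicle-only cultures of the same strain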; settings: S. cerevisiae rad50 strain growth inhibition, stronger effect = higher value
Summary of the method: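 Growth of the mutant yeast was measured after compound exposure and referenced to vehicle-treated cultures.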

[6] = NCI Yeast Anticancer Drug Screen. Data for the mec2-1 strain (AID 157); settings: S. cerevisiae mec2-1 strain, stronger effect = higher value
Summary of the method: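 Growth inhibition is read against vehicle-treated controls after compound exposure of the mec2-1 yeast strain, which is defective in DNA damage repair or cell cycle control.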

[7] = NCI Yeast Anticancer Drug Screen. Data for the rad14 strain (AID 159);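 also: 0% = growth of vehicle-treated control cultures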; settings: S. cerevisiae rad14 strain growth inhibition, stronger effect = higher value
Summary of the method: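 Here, inhibition of yeast growth was measured after compound exposure, using a strain with a genetic defect in DNA damage repair and vehicle-treated cultures as the reference.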

[8] = NCI Yeast Anticancer Drug Screen. Data for the sgs1 mgt1 strain (AID 161);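 also: 0% = growth of cultures given vehicle only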; settings: S. cerevisiae sgs1 mgt1 strain, stronger effect = higher value
Summary of the method: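 This yeast growth screen uses a strain with defined DNA-repair lesions; compound-treated growth is compared with vehicle-treated growth.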

[9] = NCI Yeast Anticancer Drug Screen. Data for the CLN2oe strain (AID 163);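 also: 0% = growth of vehicle-only control cultures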; settings: S. cerevisiae CLN2oe strain, stronger effect = higher value
Summary of the method: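 Compound-treated yeast; growth vs vehicle ctrl = % inhibition. Genetically altered strain (cell-cycle control).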

[10] = NCI Yeast Anticancer Drug Screen. Data for the cln2 rad14 strain (AID 165);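 also: 0% = growth equal to vehicle treated cultures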; settings: S. cerevisiae cln2 rad14 strain, stronger effect = higher value
Summary of the method: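 Growth inhibition, relative to vehicle-treated controls, is the read-out. The test organism is a yeast strain with defined genetic alterations, cln2 rad14.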

[11] = NCI Yeast Anticancer Drug Screen. Data for the bub3 strain (AID 167); settings: S. cerevisiae bub3 mutant strain, stronger effect = higher value
Summary of the method: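 Whole-cell yeast assay. The mutant strain was incubated with compounds, and growth inhibition was determined by comparison with vehicle-treated cells.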

[12] = NCI Yeast Anticancer Drug Screen. Data for the wt2 strain (AID 169);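 also: 0% = growth of vehicle-treated yeast cultures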; settings: S. cerevisiae wt2 strain growth inhibition, stronger effect = higher value
Summary of the method: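 Compound exposure of yeast; growth compared with vehicle controls; inhibition reported.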

[13] = NCI Yeast Anticancer Drug Screen. Data for the sgs1 strain (AID 173);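 also: 0% = growth of vehicle-only control cultures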; settings: S. cerevisiae sgs1 mutant, stronger effect = higher value
Summary of the method: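 Compounds applied to genetically altered yeast; growth compared with vehicle-treated cultures to give % inhibition.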

[14] = NCI Yeast Anticancer Drug Screen. Data for the mlh1 rad18 strain (AID 175); settings: S. cerevisiae mlh1 rad18 strain growth inhibition, stronger effect = higher value
Summary of the method: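 Cells of a genetically altered yeast strain, deficient in DNA damage repair, were treated with compound. Their growth was then compared with that of vehicle-treated cultures to give inhibition.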

[15] = NCI Yeast Anticancer Drug Screen. Data for the rad18 strain (AID 177); settings: S. cerevisiae rad18 mutant growth inhibition, stronger effect = higher value
Summary of the method: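 Compounds are applied to a repair-deficient yeast strain, and growth is compared with that of vehicle-treated cultures to give percent inhibition.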

[16] = at 5.0 µM (retest, dose inferred, filed as 0.5)
[17] = at 50.0 µM (retest, dose inferred, filed as 5.0)

Measured: growth inhibition

Cc1ccc(Sc2ccccc2N)cc1
95% (active) and 64% (inactive): [6]; [17]
95% (active) and 62% (inactive): [5]; [17]
94% (active) and 67% (inactive): [10]; [17]
active: [1]; at 100.0 µM 98% | [2]; at 100.0 µM 99% | [3]; at 100.0 µM 93% | [4]; at 100.0 µM 98% | [5]; at 50.0 µM 90.5% | [5]; at 100.0 µM 98% | [6]; at 50.0 µM 92.3% | [6]; at 100.0 µM 98% | [7]; at 100.0 µM 99% | [8]; [17] 91% and 73% | [8]; at 50.0 µM 93.2% | [9]; at 100.0 µM 98% | [10]; at 50.0 µM 91.7% | [11]; [17] 94% and 81% | [11]; at 50.0 µM 92% | [11]; at 100.0 µM 98% | [12]; at 100.0 µM 98% | [13]; at 100.0 µM 98% | [14]; [17] 90% and 73% | [14]; at 50.0 µM 90.5% and 91% | [15]; at 100.0 µM 98%
inactive: [1]; at 1.2 µM 9% | [1]; at 3.7 µM -3% | [1]; at 11.0 µM -13% | [1]; at 33.0 µM 45% | [2]; at 1.2 µM 16% | [2]; at 3.7 µM 6% | [2]; at 11.0 µM -7% | [2]; at 33.0 µM 42% | [3]; at 1.2 µM 8% | [3]; at 3.7 µM -1% | [3]; at 11.0 µM 16% | [3]; at 33.0 µM 64% | [4]; at 1.2 µM 0% | [4]; at 3.7 µM -17% | [4]; at 11.0 µM -21% | [4]; at 33.0 µM 38% | [5]; at 1.2 µM 0% | [5]; at 3.7 µM -3% | [5]; [16] 31% and 32% | [5]; at 11.0 µM -12% | [5]; at 33.0 µM 17% | [6]; at 1.2 µM -30% | [6]; at 3.7 µM -18% | [6]; [16] 50% and 23% | [6]; at 11.0 µM -32% | [6]; at 33.0 µM 25% | [7]; at 1.2 µM -4% | [7]; at 3.7 µM -18% | [7]; at 11.0 µM -10% | [7]; at 33.0 µM 32% | [8]; [16] -5% and 43% | [9]; at 1.2 µM 22% | [9]; at 3.7 µM 12% | [9]; at 11.0 µM -3% | [9]; at 33.0 µM 46% | [10]; [16] 42% and 29% | [11]; at 1.2 µM -6% | [11]; at 3.7 µM -2% | [11]; [16] 34% and 40% | [11]; at 11.0 µM -10% | [11]; at 33.0 µM 24% | [12]; at 1.2 µM -16% | [12]; at 3.7 µM -2% | [12]; at 11.0 µM -17% | [12]; at 33.0 µM 35% | [13]; at 1.2 µM 8% | [13]; at 3.7 µM -2% | [13]; at 11.0 µM -3% | [13]; at 33.0 µM 51% | [14]; [16] 32% and 37% | [15]; at 1.2 µM -16% | [15]; at 3.7 µM -13% | [15]; at 11.0 µM -21% | [15]; at 33.0 µM 12%

OCC(CO)C(c1cccc2ccccc12)c1cccc2ccccc12
active: [1]; at 11.0 µM 98% | [1]; at 33.0 µM 98% | [1]; at 100.0 µM 88% | [2]; at 11.0 µM 98% | [2]; at 33.0 µM 99% | [2]; at 100.0 µM 94% | [4]; at 11.0 µM 98% | [4]; at 33.0 µM 99% | [4]; at 100.0 µM 93% | [5]; at 11.0 µM 98% | [5]; at 33.0 µM 98% | [5]; [17] 99% | [5]; at 50.0 µM 99.3% | [5]; at 100.0 µM 88% | [6]; at 11.0 µM 98% | [6]; at 33.0 µM 99% | [6]; [17] 99% | [6]; at 50.0 µM 99.2% | [6]; at 100.0 µM 92% | [7]; at 11.0 µM 99% | [7]; at 33.0 µM 99% | [7]; at 100.0 µM 90% | [8]; [17] 100% | [8]; at 50.0 µM 99.2% | [9]; at 11.0 µM 99% | [9]; at 33.0 µM 99% | [9]; at 100.0 µM 88% | [10]; [17] 97% | [10]; at 50.0 µM 99.2% | [11]; at 11.0 µM 98% | [11]; at 33.0 µM 99% | [11]; [17] 99% | [11]; at 50.0 µM 99.3% | [11]; at 100.0 µM 89% | [12]; at 11.0 µM 98% | [12]; at 33.0 µM 99% | [12]; at 100.0 µM 90% | [13]; at 11.0 µM 98% | [13]; at 33.0 µM 99% | [13]; at 100.0 µM 93% | [14]; [17] 99% | [14]; at 50.0 µM 98.7% | [15]; at 11.0 µM 98% | [15]; at 33.0 µM 99% | [15]; at 100.0 µM 88%
inactive: [1]; at 1.2 µM 3% | [1]; at 3.7 µM 42% | [2]; at 1.2 µM -5% | [2]; at 3.7 µM 1% | [3]; at 1.2 µM 0% | [3]; at 3.7 µM 3% | [3]; at 11.0 µM 10% | [3]; at 33.0 µM 13% | [3]; at 100.0 µM -2% | [4]; at 1.2 µM -1% | [4]; at 3.7 µM 9% | [5]; at 1.2 µM 4% | [5]; at 3.7 µM 40% | [5]; [16] 19% | [6]; at 1.2 µM -1% | [6]; at 3.7 µM 21% | [6]; [16] 4% | [7]; at 1.2 µM 0% | [7]; at 3.7 µM 20% | [8]; [16] 6% | [9]; at 1.2 µM -2% | [9]; at 3.7 µM 28% | [10]; [16] 2% | [11]; at 1.2 µM -1% | [11]; at 3.7 µM 9% | [11]; [16] -1% | [12]; at 1.2 µM -4% | [12]; at 3.7 µM 3% | [13]; at 1.2 µM 1% | [13]; at 3.7 µM 15% | [14]; [16] 7% | [15]; at 1.2 µM 7% | [15]; at 3.7 µM 53%
